Experiments:
Experiment in all cases: DAPPL (digital affinity profiling via proximity ligation, sequencing); 10 mM Tris-HCl pH 7.5, 50 mM NaCl, 1 mM DTT, 4% glycerol, room temperature, 30 min; GST-TFs on glutathione beads, 16-mer random dsDNA library, 0.1% formaldehyde crosslink after washing; high values mean tight binding
Conditions in all cases: protein: recombinant; tags: N-terminal GST; dsDNA, one strand shown
[1] = target: T1, FLI1 (Homo sapiens, UniProt Q01543 1-452)
T1 sequence: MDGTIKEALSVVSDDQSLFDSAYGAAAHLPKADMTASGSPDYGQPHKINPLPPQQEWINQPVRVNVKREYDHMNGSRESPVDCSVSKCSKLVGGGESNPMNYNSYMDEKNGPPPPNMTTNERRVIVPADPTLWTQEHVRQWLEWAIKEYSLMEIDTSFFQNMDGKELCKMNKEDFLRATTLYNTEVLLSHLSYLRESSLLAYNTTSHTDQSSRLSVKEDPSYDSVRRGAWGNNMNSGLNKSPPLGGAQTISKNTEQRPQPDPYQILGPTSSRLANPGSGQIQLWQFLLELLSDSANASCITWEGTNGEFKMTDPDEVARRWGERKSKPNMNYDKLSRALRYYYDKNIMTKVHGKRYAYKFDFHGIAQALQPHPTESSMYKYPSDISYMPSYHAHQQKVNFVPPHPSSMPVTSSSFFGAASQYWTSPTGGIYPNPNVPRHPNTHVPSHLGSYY
In short: (§1)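 Human transcription factors carrying a GST fusion were produced in yeast, bound to glutathione beads, tagged with DNA barcodes and pooled together with a tag-only sample. Each pool was held with 200 nmole of a random double-stranded 16-mer DNA library in Tris/NaCl/DTT/glycerol buffer for 30 min at room temperature, then washed, crosslinked in 0.1% formaldehyde, proximity-ligated with BsaI/T4 ligase (1 h, 37 °C), PCR-amplified and sequenced on an Illumina NextSeq500. Binding signal is the read frequency of each hexamer for a given factor divided by its frequency in the tag-only sample.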

[2] = target: T2, ELK1 (Homo sapiens, UniProt P19419 1-428)
T2 sequence: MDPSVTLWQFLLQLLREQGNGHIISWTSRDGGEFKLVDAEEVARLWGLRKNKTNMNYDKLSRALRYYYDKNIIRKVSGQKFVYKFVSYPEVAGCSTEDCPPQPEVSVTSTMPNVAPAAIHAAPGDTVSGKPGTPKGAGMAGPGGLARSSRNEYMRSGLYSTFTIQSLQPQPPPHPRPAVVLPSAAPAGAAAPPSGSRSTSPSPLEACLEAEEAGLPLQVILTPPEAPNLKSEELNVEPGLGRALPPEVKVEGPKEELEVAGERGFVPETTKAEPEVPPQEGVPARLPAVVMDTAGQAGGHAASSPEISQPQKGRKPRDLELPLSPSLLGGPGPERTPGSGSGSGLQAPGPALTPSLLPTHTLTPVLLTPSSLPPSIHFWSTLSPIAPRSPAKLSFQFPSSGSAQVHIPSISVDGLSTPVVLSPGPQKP
In short: as §1

[3] = target: T3, GABPA (Homo sapiens, UniProt Q06546 1-454)
T3 sequence: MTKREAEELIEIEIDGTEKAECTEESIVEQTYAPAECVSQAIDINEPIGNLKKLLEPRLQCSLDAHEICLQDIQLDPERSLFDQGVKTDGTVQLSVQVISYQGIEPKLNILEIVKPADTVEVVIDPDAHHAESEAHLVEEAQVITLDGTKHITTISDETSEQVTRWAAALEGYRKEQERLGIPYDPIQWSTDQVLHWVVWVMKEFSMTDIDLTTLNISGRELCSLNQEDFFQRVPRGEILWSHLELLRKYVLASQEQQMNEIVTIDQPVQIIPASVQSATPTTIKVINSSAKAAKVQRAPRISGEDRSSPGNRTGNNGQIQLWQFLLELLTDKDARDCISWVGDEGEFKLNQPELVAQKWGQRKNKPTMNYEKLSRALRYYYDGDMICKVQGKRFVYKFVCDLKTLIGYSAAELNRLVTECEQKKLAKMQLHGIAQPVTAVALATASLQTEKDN
In short: as §1

[4] = target: T4, ERG (Homo sapiens, UniProt P11308 1-479)
T4 sequence: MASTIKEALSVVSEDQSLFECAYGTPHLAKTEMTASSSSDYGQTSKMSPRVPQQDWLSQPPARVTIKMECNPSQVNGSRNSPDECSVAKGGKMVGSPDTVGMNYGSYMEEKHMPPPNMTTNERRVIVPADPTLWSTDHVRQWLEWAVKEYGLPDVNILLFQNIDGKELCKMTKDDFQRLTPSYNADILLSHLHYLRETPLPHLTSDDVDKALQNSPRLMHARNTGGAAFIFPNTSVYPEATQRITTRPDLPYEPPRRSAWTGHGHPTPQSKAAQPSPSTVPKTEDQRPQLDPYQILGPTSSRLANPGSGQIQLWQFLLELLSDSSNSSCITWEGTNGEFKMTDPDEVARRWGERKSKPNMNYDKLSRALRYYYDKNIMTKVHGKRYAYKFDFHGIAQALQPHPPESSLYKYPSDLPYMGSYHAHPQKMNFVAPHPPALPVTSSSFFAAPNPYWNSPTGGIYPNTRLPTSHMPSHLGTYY
In short: as §1

[5] = target: ELF1 (Homo sapiens, UniProt P32519 1-619)
ELF1, sequence (P32519 whole entry): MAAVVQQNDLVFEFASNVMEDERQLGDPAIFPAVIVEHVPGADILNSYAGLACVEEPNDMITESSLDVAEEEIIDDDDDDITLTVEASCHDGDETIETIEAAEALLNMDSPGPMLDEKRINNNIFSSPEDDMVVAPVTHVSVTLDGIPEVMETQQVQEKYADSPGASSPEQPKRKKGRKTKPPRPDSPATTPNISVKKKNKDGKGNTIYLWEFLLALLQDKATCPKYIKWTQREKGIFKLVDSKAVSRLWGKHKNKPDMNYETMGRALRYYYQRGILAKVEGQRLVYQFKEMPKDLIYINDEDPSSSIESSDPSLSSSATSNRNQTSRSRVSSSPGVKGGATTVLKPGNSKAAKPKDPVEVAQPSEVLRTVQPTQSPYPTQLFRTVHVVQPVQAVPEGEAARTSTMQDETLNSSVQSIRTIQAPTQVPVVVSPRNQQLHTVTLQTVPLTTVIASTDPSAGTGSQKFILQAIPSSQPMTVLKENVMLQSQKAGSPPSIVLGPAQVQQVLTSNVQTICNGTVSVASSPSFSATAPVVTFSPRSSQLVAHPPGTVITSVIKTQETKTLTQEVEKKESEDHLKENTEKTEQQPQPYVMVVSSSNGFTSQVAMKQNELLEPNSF
In short: as §1

[6] = target: SPI1 (Homo sapiens, UniProt P17947 1-270)
In short: as §1

[7] = target: SPIB (Homo sapiens, UniProt Q01892 1-262)
SPIB, sequence (Q01892 whole entry): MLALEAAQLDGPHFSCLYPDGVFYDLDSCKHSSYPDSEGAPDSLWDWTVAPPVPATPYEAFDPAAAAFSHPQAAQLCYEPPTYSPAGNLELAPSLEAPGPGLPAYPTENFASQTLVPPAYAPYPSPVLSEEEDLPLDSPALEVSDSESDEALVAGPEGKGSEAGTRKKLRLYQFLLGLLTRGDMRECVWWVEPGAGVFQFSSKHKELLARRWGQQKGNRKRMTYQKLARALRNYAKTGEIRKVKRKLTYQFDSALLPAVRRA
In short: as §1

[8] = target: T5, ELK3 (Homo sapiens, UniProt P41970 1-407)
T5 sequence: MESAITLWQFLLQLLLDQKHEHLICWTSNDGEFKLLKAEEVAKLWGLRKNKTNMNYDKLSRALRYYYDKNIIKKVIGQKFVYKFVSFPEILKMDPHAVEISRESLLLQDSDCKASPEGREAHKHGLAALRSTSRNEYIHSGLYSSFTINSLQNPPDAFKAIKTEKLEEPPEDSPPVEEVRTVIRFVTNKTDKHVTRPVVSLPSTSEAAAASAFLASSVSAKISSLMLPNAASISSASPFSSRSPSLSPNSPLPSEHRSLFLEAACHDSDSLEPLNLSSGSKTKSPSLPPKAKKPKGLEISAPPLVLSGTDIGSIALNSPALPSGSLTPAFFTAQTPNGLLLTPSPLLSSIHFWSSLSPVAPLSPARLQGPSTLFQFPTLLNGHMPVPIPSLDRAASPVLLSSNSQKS
In short: as §1

[9] = target: T6, FEV (Homo sapiens, UniProt Q99581 1-238)
T6 sequence: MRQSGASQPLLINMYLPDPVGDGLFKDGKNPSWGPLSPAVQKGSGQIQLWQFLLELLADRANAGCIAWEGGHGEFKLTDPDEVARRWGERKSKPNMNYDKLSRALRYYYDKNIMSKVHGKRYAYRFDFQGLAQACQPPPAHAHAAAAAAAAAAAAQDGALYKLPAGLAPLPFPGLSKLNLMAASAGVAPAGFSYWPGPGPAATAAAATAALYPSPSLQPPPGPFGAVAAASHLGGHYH
In short: as §1

[10] = target: ETV5 (Homo sapiens, UniProt P41161 1-510)
ETV5, sequence (P41161 whole entry): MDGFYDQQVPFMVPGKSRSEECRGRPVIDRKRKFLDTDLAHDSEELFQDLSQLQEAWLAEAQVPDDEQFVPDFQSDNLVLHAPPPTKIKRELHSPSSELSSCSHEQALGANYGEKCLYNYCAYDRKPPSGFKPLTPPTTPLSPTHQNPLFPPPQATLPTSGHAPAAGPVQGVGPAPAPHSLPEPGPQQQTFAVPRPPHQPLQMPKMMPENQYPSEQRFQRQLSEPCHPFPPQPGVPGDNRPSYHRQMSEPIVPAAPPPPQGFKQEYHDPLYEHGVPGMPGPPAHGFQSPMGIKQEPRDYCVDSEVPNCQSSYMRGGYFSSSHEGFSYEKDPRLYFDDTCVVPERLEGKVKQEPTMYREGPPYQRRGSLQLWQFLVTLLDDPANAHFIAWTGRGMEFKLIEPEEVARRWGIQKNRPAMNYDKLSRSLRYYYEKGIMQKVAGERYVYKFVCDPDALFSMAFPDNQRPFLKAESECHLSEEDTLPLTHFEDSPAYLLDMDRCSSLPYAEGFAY
In short: as §1

[11] = target: T7, SPIC (Homo sapiens, UniProt Q8N5J4 1-248)
T7 sequence: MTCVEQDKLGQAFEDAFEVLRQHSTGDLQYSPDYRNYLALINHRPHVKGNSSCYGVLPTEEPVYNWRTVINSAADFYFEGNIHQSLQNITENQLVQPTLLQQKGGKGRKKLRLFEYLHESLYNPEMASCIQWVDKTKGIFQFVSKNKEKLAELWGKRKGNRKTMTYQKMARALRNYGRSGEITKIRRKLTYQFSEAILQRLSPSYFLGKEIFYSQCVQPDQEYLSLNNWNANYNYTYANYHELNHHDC
In short: as §1

[12] = target: ELF4 (Homo sapiens, UniProt Q99607 1-663)
ELF4, sequence (Q99607 whole entry): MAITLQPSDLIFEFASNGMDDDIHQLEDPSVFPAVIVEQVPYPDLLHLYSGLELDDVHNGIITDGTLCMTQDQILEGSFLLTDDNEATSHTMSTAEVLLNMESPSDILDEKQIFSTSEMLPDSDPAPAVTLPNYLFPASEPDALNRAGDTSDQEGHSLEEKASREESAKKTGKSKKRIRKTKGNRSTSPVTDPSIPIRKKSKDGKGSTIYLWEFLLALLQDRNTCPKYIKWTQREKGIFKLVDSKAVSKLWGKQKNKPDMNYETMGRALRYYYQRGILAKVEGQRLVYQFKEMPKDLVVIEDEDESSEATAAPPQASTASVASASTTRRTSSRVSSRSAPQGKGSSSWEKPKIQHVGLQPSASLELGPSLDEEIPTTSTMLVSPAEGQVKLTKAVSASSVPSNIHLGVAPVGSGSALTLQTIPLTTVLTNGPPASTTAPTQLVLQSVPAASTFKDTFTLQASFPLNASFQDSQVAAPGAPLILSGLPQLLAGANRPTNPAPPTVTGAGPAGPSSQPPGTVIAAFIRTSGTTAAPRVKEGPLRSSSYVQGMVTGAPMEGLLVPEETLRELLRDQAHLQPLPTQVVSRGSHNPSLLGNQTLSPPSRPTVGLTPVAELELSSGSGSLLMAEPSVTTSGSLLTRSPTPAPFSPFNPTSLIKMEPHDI
In short: as §1

[13] = target: T8, ELK4 (Homo sapiens, UniProt P28324-2 1-405)
T8 sequence: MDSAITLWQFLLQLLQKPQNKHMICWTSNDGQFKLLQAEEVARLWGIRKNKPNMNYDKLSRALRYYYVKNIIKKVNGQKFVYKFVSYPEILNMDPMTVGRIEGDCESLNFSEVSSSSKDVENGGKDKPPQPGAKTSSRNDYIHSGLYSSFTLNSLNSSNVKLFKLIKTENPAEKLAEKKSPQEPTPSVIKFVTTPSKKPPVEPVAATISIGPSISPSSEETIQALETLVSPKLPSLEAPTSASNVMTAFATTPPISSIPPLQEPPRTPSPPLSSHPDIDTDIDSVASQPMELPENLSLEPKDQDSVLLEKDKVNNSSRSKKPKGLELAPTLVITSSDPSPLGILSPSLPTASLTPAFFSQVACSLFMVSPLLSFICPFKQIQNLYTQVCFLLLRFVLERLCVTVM
In short: as §1

[14] = target: T9, ETV2 (Homo sapiens, UniProt O00321 1-342)
T9 sequence: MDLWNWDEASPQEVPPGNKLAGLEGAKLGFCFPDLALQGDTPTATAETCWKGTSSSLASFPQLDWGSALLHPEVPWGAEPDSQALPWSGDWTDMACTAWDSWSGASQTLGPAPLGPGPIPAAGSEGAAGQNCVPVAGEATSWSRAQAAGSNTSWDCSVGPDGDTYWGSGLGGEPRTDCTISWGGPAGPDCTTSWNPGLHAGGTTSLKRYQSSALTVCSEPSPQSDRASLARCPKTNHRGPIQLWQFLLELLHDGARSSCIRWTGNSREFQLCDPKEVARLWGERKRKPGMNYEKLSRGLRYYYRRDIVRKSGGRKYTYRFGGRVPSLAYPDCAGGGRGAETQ
In short: as §1

[15] = target: T10, ELF3 (Homo sapiens, UniProt P78545 1-371)
T10 sequence: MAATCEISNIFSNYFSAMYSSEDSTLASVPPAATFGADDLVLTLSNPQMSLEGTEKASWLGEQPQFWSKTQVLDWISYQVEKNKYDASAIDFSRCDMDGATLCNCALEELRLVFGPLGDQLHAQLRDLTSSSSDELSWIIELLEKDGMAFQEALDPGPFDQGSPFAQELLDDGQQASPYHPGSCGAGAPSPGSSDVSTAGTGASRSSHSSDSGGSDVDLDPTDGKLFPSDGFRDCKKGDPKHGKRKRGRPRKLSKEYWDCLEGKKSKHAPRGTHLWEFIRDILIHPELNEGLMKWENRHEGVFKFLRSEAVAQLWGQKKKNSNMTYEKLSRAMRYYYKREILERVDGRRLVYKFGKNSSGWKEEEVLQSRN
In short: as §1

[16] = target: ETV1 (Homo sapiens, UniProt P50549 1-477)
ETV1, sequence (P50549 whole entry): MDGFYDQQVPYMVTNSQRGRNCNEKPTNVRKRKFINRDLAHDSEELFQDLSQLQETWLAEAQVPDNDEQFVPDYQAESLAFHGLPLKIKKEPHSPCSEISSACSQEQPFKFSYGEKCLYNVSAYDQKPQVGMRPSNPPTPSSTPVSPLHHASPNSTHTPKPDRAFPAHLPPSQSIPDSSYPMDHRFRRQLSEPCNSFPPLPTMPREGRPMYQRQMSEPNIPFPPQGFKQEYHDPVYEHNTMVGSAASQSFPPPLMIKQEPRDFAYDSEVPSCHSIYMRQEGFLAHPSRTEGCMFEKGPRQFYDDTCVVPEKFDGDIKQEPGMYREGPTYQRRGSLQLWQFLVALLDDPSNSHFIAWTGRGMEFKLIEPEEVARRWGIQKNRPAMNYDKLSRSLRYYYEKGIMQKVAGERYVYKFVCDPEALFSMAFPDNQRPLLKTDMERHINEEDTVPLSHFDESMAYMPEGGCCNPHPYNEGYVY
In short: as §1

[17] = target: T11, EHF (Homo sapiens, UniProt Q9NZC4 1-300)
T11 sequence: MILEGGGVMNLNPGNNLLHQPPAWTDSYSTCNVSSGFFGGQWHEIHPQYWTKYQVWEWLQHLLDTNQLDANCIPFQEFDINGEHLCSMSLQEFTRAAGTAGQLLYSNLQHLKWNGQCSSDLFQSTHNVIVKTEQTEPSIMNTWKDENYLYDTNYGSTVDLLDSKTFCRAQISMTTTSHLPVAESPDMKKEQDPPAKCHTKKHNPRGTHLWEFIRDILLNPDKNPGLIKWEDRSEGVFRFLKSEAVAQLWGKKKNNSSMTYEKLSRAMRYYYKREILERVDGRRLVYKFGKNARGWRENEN
In short: as §1

Sequence | binding signal [1] | binding signal [2] | binding signal [3] | binding signal [4] | binding signal [5] | binding signal [6] | binding signal [7] | binding signal [8] | binding signal [9] | binding signal [10] | binding signal [11] | binding signal [12] | binding signal [13] | binding signal [14] | binding signal [15] | binding signal [16] | binding signal [17]
GGTTCA | 1.14 fold enrichment (6-mer frequency, TF over GST control) | 1.04 fold enrichment (6-mer frequency, TF over GST control) | 1.11 fold enrichment (6-mer frequency, TF over GST control) | 1.03 fold enrichment (6-mer frequency, TF over GST control) | 1.07 fold enrichment (6-mer frequency, TF over GST control) | 1.02 fold enrichment (6-mer frequency, TF over GST control) | 1.04 fold enrichment (6-mer frequency, TF over GST control) | 1.03 fold enrichment (6-mer frequency, TF over GST control) | 1.1 fold enrichment (6-mer frequency, TF over GST control) | 1.03 fold enrichment (6-mer frequency, TF over GST control) | 1.14 fold enrichment (6-mer frequency, TF over GST control) | 1.08 fold enrichment (6-mer frequency, TF over GST control) | 1.14 fold enrichment (6-mer frequency, TF over GST control) | 1.14 fold enrichment (6-mer frequency, TF over GST control) | 1.07 fold enrichment (6-mer frequency, TF over GST control) | 1.07 fold enrichment (6-mer frequency, TF over GST control) | –
CTATGT | 1.11 fold enrichment (6-mer frequency, TF over GST control) | 1.11 fold enrichment (6-mer frequency, TF over GST control) | 1.22 fold enrichment (6-mer frequency, TF over GST control) | – | 1.09 fold enrichment (6-mer frequency, TF over GST control) | 1.04 fold enrichment (6-mer frequency, TF over GST control) | 1.15 fold enrichment (6-mer frequency, TF over GST control) | – | 1.09 fold enrichment (6-mer frequency, TF over GST control) | 1.01 fold enrichment (6-mer frequency, TF over GST control) | 1.01 fold enrichment (6-mer frequency, TF over GST control) | 1.18 fold enrichment (6-mer frequency, TF over GST control) | 1.15 fold enrichment (6-mer frequency, TF over GST control) | 1.14 fold enrichment (6-mer frequency, TF over GST control) | 1.23 fold enrichment (6-mer frequency, TF over GST control) | 1 fold enrichment (6-mer frequency, TF over GST control) | 1.03 fold enrichment (6-mer frequency, TF over GST control)

Reference: article PMC7862700, “An all-to-all approach to the identification of sequence-specific readers for epigenetic DNA modifications on cytosine”
